# Assay outcomes as filed in PubChem.
# Most compounds without a hit are left out; they make up all but 13% or so of the library.
# USP10 inh: inhibitors of human USP10 deubiquitinase; Q14694; purified USP10, Ub-rhodamine fluorescence, 60 min; inhibition, % at 20 µM; actives 1.1% (n = 47,000); AID 1645856
# USP7 inh: human USP7 deubiquitinase inhibition | purified USP7, Ub-rhodamine cleavage fluorescence | AID 1645854 | Q93009 | actives 0.3% (n = 47,000) | inhibition, % at 20 µM
# USP30 block: human USP30 deubiquitinase inhibition. Q70CQ3. purified USP30, Ub-rhodamine cleavage fluorescence. inhibition, % at 25 µM. actives 5.3% (n = 47,000)
# Target sequence (Q70CQ3 whole entry, looked up): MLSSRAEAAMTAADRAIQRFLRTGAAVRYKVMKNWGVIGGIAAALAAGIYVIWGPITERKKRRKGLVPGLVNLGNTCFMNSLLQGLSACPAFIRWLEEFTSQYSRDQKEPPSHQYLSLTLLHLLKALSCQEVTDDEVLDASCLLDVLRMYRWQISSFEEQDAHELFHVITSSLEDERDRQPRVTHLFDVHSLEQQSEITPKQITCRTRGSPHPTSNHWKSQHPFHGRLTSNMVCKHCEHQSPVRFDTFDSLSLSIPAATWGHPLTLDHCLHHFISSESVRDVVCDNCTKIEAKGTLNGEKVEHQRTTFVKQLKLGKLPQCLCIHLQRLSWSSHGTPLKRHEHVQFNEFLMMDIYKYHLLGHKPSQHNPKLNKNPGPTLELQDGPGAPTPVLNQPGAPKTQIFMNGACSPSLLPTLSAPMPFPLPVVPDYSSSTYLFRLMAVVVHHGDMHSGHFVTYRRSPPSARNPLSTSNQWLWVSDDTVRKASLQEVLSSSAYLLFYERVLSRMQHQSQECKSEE
# USP8 block: human USP8 deubiquitinase inhibition. P40818. purified USP8, Ub-rhodamine cleavage fluorescence, 30 min. inhibition, % at 20 µM. actives 4.2% (n = 47,000). AID 1645853
# UCHL1 inh: blocks human UCHL1 ubiquitin-rhodamine cleavage | P09936 | actives 0.2% (n = 47,000) | inhibition, % at 20 µM | purified UCHL1, Ub-rhodamine cleavage fluorescence
# USP17 inh: inhibitors of human USP17 deubiquitinase; actives 6.5% (n = 47,000); A8MUK1; inhibition, % at 50 µM; purified USP17, Ub-rhodamine cleavage fluorescence, 3 h
# Numbers without * were called inactive; i = inactive; . = not tested or not shown. No stated cut-off is given here; in the data, active means inhibition above about 30%; inactive means the rest.
SMILES,USP10 inh,USP7 inh,USP30 block,USP8 block,UCHL1 inh,USP17 inh
CCn1c(=O)c(C(=O)Nc2ccc(OC)cc2)nc2ccccc21,3.1,0.3,.,-3.7,4.0,-9.8
N#CCCc1c(-c2ccccc2)nc2[nH]c3ccccc3n2c1=O,12.3,13.0,11.4,38.9*,6.0,15.9
CCn1cnc2c(-c3ccccc3)cn(CC(=O)NCc3ccc(F)cc3)c2c1=O,-6.6,2.2,-76.0,14.0,-1.3,0.2
COc1ccc(CN2CC3(CCN(C(=O)Nc4ccccc4)C3)C2)cc1F,-0.3,-1.9,-9.9,-8.9,-3.5,-2.3
CC(c1ccccc1)N1CC(O)=C(c2nc3ccccc3s2)C1=N (configuration not stated),45.0*,30.2*,1.4,89.6*,0.1,8.7
CC1CN(C(=O)C2CCN(S(=O)(=O)c3ccccc3)CC2)CC(C)O1 (configuration not stated),1.3,0.1,2.4,-0.1,-1.8,3.6
COc1ccc(C(=O)N2CCC(c3nc4c(nnn4Cc4cc(C)ccc4C)c(=O)[nH]3)CC2)cc1,15.0,-69.6,30.0*,6.5,8.4,36.3*
CN(C)CC(=O)N1CCC2(CC1)C(=O)N(c1cccnc1)c1ccccc12,3.7,0.2,-0.1,-8.0,-1.7,-8.6
Cn1ccc(-c2cc(C(=O)N3CCC(N4CCCC4)CC3)c3ccccn23)n1,-10.6,-8.7,i,-128.0,-9.6,-153.0
Cc1noc(C)c1-c1ccc(S(=O)(=O)Nc2cccc(F)c2)cc1,5.1,-14.3,-16.3,-5.4,0.0,-2.7
Cc1cccc(NC(=O)Cn2c(N3CCOCC3)nc(C)cc2=O)c1,0.0,-0.5,1.4,0.3,-2.5,-1.4
Cn1cc2c(N3CCSCC3)nc(C(=O)NCCCc3ccccc3)nc2n1,-1.9,-5.5,7.6,-21.7,-1.8,-5.4
CC1OC2CC(=O)OC2C2=C1C(=O)c1c(O)cccc1C2=O (configuration not stated),-6.8,-56.7,-2.9,0.7,24.8,93.8*
COc1ccc(N(C)S(=O)(=O)c2cccc(C(=O)OCC(=O)N(Cc3ccccc3)C(C)C)c2)cc1,7.6,8.8,30.3*,21.7,5.9,13.9
Cc1ccccc1CNC(=O)C1CCN(C2=NS(=O)(=O)c3ccccc32)CC1,-3.6,5.4,32.2*,18.3,1.2,12.1
O=C(Oc1ccc(-c2csnn2)cc1)C1CC1,0.7,-30.3,-0.2,4.0,-1.9,.
Cc1sc(NC(=O)CN2CCc3ccccc3C2)nc1-c1ccc2c(c1)CCN2C(=O)c1cccc(F)c1,-7.1,-43.0,-64.8,51.2*,-11.4,20.9
O=C(Nc1ccc2c(c1)OCO2)c1cnc(N2CCOCC2)nc1,0.0,0.2,-0.3,81.0*,1.9,39.5*
O=C1NC2(CCN(S(=O)(=O)c3ccc(F)c(Cl)c3)CC2)Nc2ccccc21,1.9,0.8,-1.9,3.8,-4.7,49.9*
COc1ccc(CCNCc2cc3c(C(C)(C)C)nn(-c4ccccc4)c3[nH]c2=O)cc1OC,0.0,3.9,19.6,45.8*,0.4,9.0
COc1ccc(N2CCN(C(=O)c3cncc(NS(=O)(=O)c4ccc(F)cc4)c3)CC2)cc1,-2.5,-1.9,-8.9,42.3*,1.6,11.3
CC(=O)Nc1ccc(S(=O)(=O)NCCc2cn3cccc(C)c3n2)cc1,-1.1,3.6,6.7,-9.9,2.5,0.1
O=c1c(-c2nc(C3CC3)no2)cccn1Cc1nc(-c2ccccc2F)no1,-6.9,-29.6,-229.1,-19.6,-47.9,-56.1
CC1CN(Cc2ccccc2)c2nc3c(c(=O)n(CCN4CCOCC4)c(=O)n3C)n2C1 (configuration not stated),0.0,0.0,15.2,23.8,0.3,5.2
CC(=O)c1cccc(NC(=O)CSc2nnc(-c3ccncc3)n2Cc2ccccc2)c1,-0.3,-16.9,-10.2,-44.4,-6.2,-0.3
SMILES,USP10 inh,USP7 inh,USP30 block,USP8 block,UCHL1 inh,USP17 inh
O=C(Cn1cc(C(=O)c2ccc(F)cc2)c(=O)c2ccccc21)Nc1ccc2c(c1)OCO2,46.6*,18.5,42.4*,70.6*,3.9,11.7
Cc1cc(OCC(=O)Nc2ccccc2C#N)nc(-c2ccc(F)cc2)n1,-9.6,-10.1,-24.7,-14.5,-11.4,35.5*
Clc1ccc(-n2cc(-c3ccccc3)c3c(NC4CCCC4)ncnc32)cc1,3.2,4.8,-17.6,-3.4,-1.9,-7.2
CCOC(=O)c1sc2nc(C)nc(Oc3cccnc3)c2c1C,-0.6,-0.1,11.6,19.6,-0.3,15.9
Cc1ccc(NC(=O)C2C3C=CC4(O3)C2C(=O)N(CCc2ccccc2)C4C(=O)NC2CCCCC2)cc1Cl (configuration not stated),25.3,-3.4,6.7,33.9*,0.3,25.9
Cc1cc(=O)oc2cc(OCC(=O)NCc3ccccn3)ccc12,0.7,8.1,19.5,0.4,3.9,11.9
O=C(NCc1cccc(Cl)c1)c1cnn(-c2ccc(Cl)cc2)c1C1CCNCC1,-1.3,-2.0,6.8,-188.8,-1.2,-28.8
COc1cc2c(cc1OC)-c1cc(NCc3cc(OC)c(OC)c(OC)c3)nc(=O)n1CC2,-7.6,-3.1,-5.2,-23.1,-6.0,.
CC(C)Cc1nc2sc3c(SCc4ccc(Br)cc4)ncnc3c2c2c1COC(C)(C)C2,-3.1,-0.5,-1.6,3.0,-3.4,-0.6
COc1ccccc1CNC(=O)CCCCn1c(=O)c2ccccc2n(Cc2ccccc2C#N)c1=O,28.4,1.0,27.3,0.0,0.8,64.7*
Cc1cc(NC(=O)c2ccc([N+](=O)[O-])cc2)ccc1NC(=O)Cc1ccccc1,8.0,3.4,10.7,-15.1,-2.7,-2.3
CC(C)Oc1ccc(C(=O)N2CCN(C(=O)c3cnn4ccccc34)CC2)cc1,-2.0,4.5,19.1,9.2,3.0,16.9
O=C(NC1CCCC1)N1CCC2(CC1)COCCN(Cc1ccncc1)C2,-6.1,-8.1,-149.0,-30.0,-5.3,-33.5
CO[C@@H]1C[C@@H](C[C@H]2CC[C@H](C)[C@H]([C@@H](C)C(=O)O)O2)O[C@]2(O[C@](C)([C@H]3CC[C@@](C)([C@@H]4O[C@@H]([C@H]5O[C@](C)(O)[C@H](C)C[C@@H]5C)C[C@@H]4C)O3)C[C@H]2C)[C@@H]1C,7.6,1.7,34.1*,7.9,0.8,16.3
Cc1cccc(Nc2cc(C3CCN(C(=O)c4cnc[nH]4)CC3)ccn2)n1,1.1,0.2,1.6,3.3,-1.9,-0.4
O=C(Nc1ccc2c(c1)nc1n2CCCCC1)C1c2ccccc2Oc2ccccc21,-1.1,6.5,8.3,6.4,1.4,48.2*
O=C(NCCc1ccccc1)c1ccccc1-c1ccccc1C(=O)NCCc1ccccc1,11.6,11.9,31.6*,12.3,7.1,11.5
Nc1nc(N2CCN(c3ccc(Cl)cc3)CC2)c2[nH]cnc2n1,1.4,-8.4,16.3,3.6,-0.1,41.6*
COc1ccc(-c2noc(-c3cccc(OCC(=O)Nc4cccc(C)n4)c3)n2)cc1,4.0,0.6,-4.7,8.9,0.2,13.8
